Records with an inconclusive call do not appear. Active and inactive are the calls of the source. Calls come from the whole dose curve; as a rule, active = well fitted activation curve with a large enough effect in the signal ratio in the repeat runs (not every such curve was filed as active); inconclusive = weak or mixed curves, or effect the other way; inactive = flat fitted curve, though single readings scatter; the % refers to the signal ratio.

The assay can be described thus: qHTS assay to identify small molecule agonists of the endoplasmic reticulum stress response signaling pathway (AID 1159516). Particulars: ESRE-bla HeLa, ER stress beta-lactamase reporter, 5 h; series mostly up to 61 µM. The text has this:
National Center for Advancing Translational Sciences [NCATS]
NIH Chemical Genomics Center [NCGC]
U.S. Environmental Protection Agency [EPA]
National Institutes of Environmental Health Sciences [NIEHS]
National Toxicology Program [NTP]
U.S. Food and Drug Administration [FDA]
Endoplasmic Reticulum (ER) plays an important role in cellular signaling, protein folding/maturation, stress response, lipid biosynthesis, calcium storage and release etc. Under stress conditions, proteins in ER misfold or unfold, and leading to the expression of ER stress responsive genes. ER stress has been associated with a variety of pathophysiological conditions such as cancer, inflammation, neurodegenerative diseases, diabetes, ischemic heart disease etc. To identify the compounds that induce ER stress response, an ER stress reporter cell line, CellSensor ESRE-bla HeLa (Life Technologies, Carlsbad, CA) containing a beta-lactamase reporter gene under control of the Endoplasmic reticulum Stress Response Element (ESRE) was used to screen Tox21 10K compound library.
Tox21 Assay Protocol Summary:
ESRE-bla HeLa cells were dispensed at 1,500 cells/6 uL of assay medium per well into black wall/clear-bottom 1536-well plates using a Multidrop Combi (ThermoFisher Scientific, Waltham, MA) dispenser. After the assay plates were incubated at 37 C and 5% CO2 for an overnight, 23 nL of compounds dissolved in DMSO, positive controls or DMSO only was transferred to the assay plate by a Pintool station (Kalypsys, San Diego, CA). The assay plates were incubated at 37 C and 5% CO2 for 5 hr. One uL of LiveBLAzer B/G FRET substrate (Life Technologies) was added using a Flying Reagent Dispenser (Aurora Discovery, San Diego, CA) and the plates were incubated at room temperature for 2 hr. Fluorescence intensity (405 nm excitation, 460 nm and 530 nm emissions) was measured using an Envision plate reader (PerkinElmer, Shelton, CT).
In the case of `CC(C)OC(=O)Nc1cccc(Cl)c1`, the result was inactive.
Regarding `COC(=O)c1ccccc1C(=O)OC`, the outcome was inactive.
In the case of `CC(C#N)CCC#N` (stereo not given), the outcome was inactive.
The result for `CN(C)N=O` reads “inactive”; that for `CCC[CH2][Sn]([Cl])([Cl])[Cl]`, “inactive”; that for `O=C1CCCN1`, “inactive”.
The result for `CCCCCOC(=O)c1ccccc1C(=O)OCCCCC` reads “inactive”; that for `c1ccc(OP(Oc2ccccc2)Oc2ccccc2)cc1`, “inactive”.
Next, `ClCc1cccnc1`: “inactive”; `O=c1[nH]c(=O)[nH]c(=O)[nH]1`: “inactive”.
In the case of `NCCc1ccc(O)cc1`, the result was inactive.
The result for `CCc1cccc(C)c1N(C(=O)CCl)C(C)COC` (stereo not given) reads “inactive”; that for `CN(C)CCO`, “inactive”.
Consider `CCN(CC)c1ccccc1`, for which the outcome was inactive.
Regarding `O=S(=O)(c1ccc(O)cc1)c1ccc(O)cc1`, the compound was classed as inactive.
Next, `CCC(C)(CC)c1cc(NC(=O)c2c(OC)cccc2OC)on1`: “inactive”.
The result for `O=NN1CCCC1` reads “inactive”; that for `O=[N+]([O-])c1ccc(Oc2ccc(Cl)cc2Cl)cc1`, “inactive”.
Next, `Cc1ccc([N+](=O)[O-])cc1C`: “inactive”; `Cc1[nH]c(=O)n(C(C)(C)C)c(=O)c1Cl`: “inactive”.
As for `Clc1cccc(Cl)c1Cl`, the result was inactive.
The result for `O=[N+]([O-])c1ccccc1` reads “inactive”; that for `CC(C)N1C(=O)c2ccccc2NS1(=O)=O`, “inactive”.
The result for `CC(Br)C(=O)O` (stereo not given) reads “inactive”; that for `CCCCOC(=O)c1ccccc1C(=O)OCCCC`, “inactive”.
The result for `Cn1cc(-c2ccccc2)c(=O)c(-c2cccc(C(F)(F)F)c2)c1` reads “inactive”.
Consider `O=Cc1cccc(Oc2ccccc2)c1`, for which the outcome was inactive.
Next, `CCN(CC)CCO`: “inactive”.
Next, `C1CN2CCN1CC2`: “inactive”; `Nc1ccc(Br)cc1`: “inactive”.
The result for `Cc1ccc(N)cc1N` reads “inactive”; that for `CCNc1nc(NC(C)(C)C)nc(SC)n1`, “inactive”.
For `Clc1ccccc1Cl`, the result was inactive.
For the compound `BrCCBr`, the outcome was inactive.
Regarding `CCCCCCCCCCCC#N`, the result was inactive.
Next, `C[C@]12CC[C@H]3[C@@H](CC[C@@]45O[C@@H]4C(O)=C(C#N)C[C@]35C)[C@@H]1CC[C@@H]2O`: “inactive”.
Next, `COC(=O)c1ccccc1N`: “inactive”.
Regarding `c1ccc(-c2ccccc2)cc1`, the call was inactive.
As for `O=[N+]([O-])c1ccc([As](=O)(O)O)cc1`, the call was inactive.
Next, `CN=C=S`: “inactive”.

The values are drawn from PubChem BioAssay (Tox21).
